In the library only some 7.8% were active in any assay of this set; here they are far more common.
HCMV inh: inhibitors of human cytomegalovirus. AID 1259415. hit rate 4.5% among 410,000. HFF cells, HCMV-luciferase reporter, 72 h; hits give low values. activity change, negative = inhibition, % at 57.5 µM; in the data active = activity change below about -60%; inconclusive = no clear call, values can overlap the other calls; inactive = above about -39%
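Compounds were evaluated in HFFs infected with an HCMV luciferase reporter virus (MOI 1 PFU/cell). Luciferase in lysates collected 72 h post infection served as the replication measure.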
LASV entry inh: inhibitors of Lassa virus binding or cell entry; Potency, µM (titrated, usually from 37.9 µM), inactives show at the highest dose activity change, negative = inhibition, most hits filed as inhibitors; Lassa virus pseudotype entry inhibition, cell reporter; hit rate 1.2% among 300,000; AID 540256; calls by dose curve; tested in HEK293 cells; also: potency is read from the fitted curve at half-maximal effect; nearly all actives have a fitted effect of over 50% in size
VACV mCherry inh: vaccinia inhibition (mCherry reporter). Potency, µM (highest dose often 36.5 µM), for inactives: at the top dose activity change, negative = inhibition, hits mostly inhibitors. hit rate 0.63% among 310,000. Vaccinia virus mCherry reporter infection, fluorescence; calls by dose curve; tested in A549 cells; also: potency is read from the fitted curve at half-maximal effect; nearly all actives have a fitted effect of over 35% in size
Marburg entry inh: Marburg virus entry inhibition. Potency, µM (series often up to 37.8 µM), without a hit: top-dose activity change, negative = inhibition, actives largely listed as inhibitors. hit rate 1.8% among 300,000. AID 540276. Marburg virus pseudotyped entry inhibition, cell reporter; calls by dose curve; tested in HEK293 cells; also: potency is read from the fitted curve at half-maximal effect
VACV Venus inh: inhibitors of vaccinia virus (Venus reporter). hit rate 0.46% among 330,000. Vaccinia virus Venus reporter expression, fluorescence. AID 720580. Potency, µM (highest dose often 36.5 µM), for the others: at the top dose activity change, negative = inhibition, actives largely listed as inhibitors; calls by dose curve; tested in A549 cells; also: potency is read from the fitted curve at half-maximal effect; nearly all actives have a fitted effect of over 30% in size
HCV inh: inhibitors of hepatitis C virus infection | hit rate 3.4% among 340,000 | Potency, µM (doses to about 41.8 µM), without a hit: at the top dose activity change, negative = inhibition, actives largely listed as inhibitors | AID 651820 | Huh7.5.1 HCVcc-Cre infection, luciferase reporter, 44 h; active = well fitted inhibition curve with a large enough effect; inconclusive = small, poorly fitted or top-dose-only effect, or another doubt; inactive = no such curve, though single readings can be large or run the other way; also: potency is read from the fitted curve at half-maximal effect
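Cells seeded at 1,000/well and cultured 4 h, then compounds added followed by HCVcc-Cre virus (~0.5 moi). After 44 h further culture, luciferase substrate was added, plates held 15 min at room temperature, and luminescence read for 15 sec.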
* marks the source's active call; other numbers are inactive results; i = inactive; ? = inconclusive; / = no result shown; [ ] = dose if it differs, or a comment. % is scaled to controls: 0 for no effect and ±100 for the full control effect.

SMILES	HCMV inh	LASV entry inh	VACV mCherry inh	Marburg entry inh	VACV Venus inh	HCV inh
N#Cc1c(-c2ccc(F)cc2)c(-c2ccc(F)cc2)nn(CCO)c1=O	-38	?	i	?	-21%	15%
Cc1ccc(S(=O)(=O)CC(O)COc2ccc(C#N)cc2)cc1 (stereo unspecified)	-70*	-2%	-17%	-16%[46.1 µM]	-5%	12%
CC(=O)c1cnc2nc(SCc3ccc(Cl)cc3)nn2c1C	4	-12%	-1%	-13%	-11%	?
O=C(COc1ccc(F)cc1)NC1CC(=O)N(c2ccc3c(c2)OCCO3)C1 (stereo unspecified)	-108*	18%[46.1 µM]	-2%	/	-2%	/
CC1CCCN(c2ncnc3c2cnn3-c2ccc(F)cc2)C1 (stereo unspecified)	-80*	-5%[46.1 µM]	7%	/	0%	/
CCOc1cc(NC(=S)NCCCOC)c(OCC)cc1NC(=O)c1cccs1	-16	-11%	-19%	14%	-13%	-12%
C=CCNc1nc(C(F)(F)F)nc2c1nnn2Cc1ccccc1Cl	24	/	/	/	/	1%
Cc1cccc(Oc2cc(NC(=O)c3ccccc3)cc([N+](=O)[O-])c2)c1	-64*	?	-27%	?	?	?
COc1ccc(C(=O)NC(=S)Nc2ccc(CN3CCOCC3)cc2)cc1	25	?	-18%	-20%[14.2 µM]	-30%	-10%
CCCCCc1c(-c2cccc(F)c2)ncn1CCc1ccccc1OC	?	/	-24%	/	-20%	/
COc1cc2c(cc1OC)C(C)N(C(=S)NC(=O)c1ccccc1)CC2 (stereo unspecified)	-61*	-15%	-23%	-3%[46.1 µM]	-12%	?
N=c1c2ccccc2nc2n1CCCCCCCCCCC2	?	?	i[7.34 µM]	?	-9%[7.34 µM]	13µM*
Cn1c(O)c(/C=N/NC(=O)c2cc3ccccc3cc2O)c2ccccc21	-24	-25%	7.9µM*	?	?	?
C[n+]1c(/C=C/c2ccc3c(c2)OCO3)ccc2ccccc21	-66*	0%[46.1 µM]	i	?	-14%	9%
COC(=O)c1cccc(N2C(=O)C[C@](Sc3ccc(OC)cc3)(C(=O)N3CCN(c4ncccn4)CC3)[C@H]2c2ccc(OC)cc2)c1	-25	/	/	/	/	/
CCOc1cc(CNCc2cc(OC)cc(OC)c2)ccc1OC	-11	?	-7%	?	-22%	0.56µM*
COc1ccc(OC)c(-c2csc(NC(=O)C3COc4ccccc4O3)n2)c1 (stereo unspecified)	-7	?	-27%	1%	-19%	?
COc1ccc(Oc2nc3c(c(=O)n(C)c(=O)n3C)n2Cc2ccc(Cl)cc2Cl)cc1	6	-11%[46.1 µM]	-22%	/	-2%	/
Cc1cc(C)nc(SCc2nnc(SCC(=O)N3CCCc4ccccc43)n2C)n1	?	-1%	-5%	9%	0%	11µM*
C=C[C@@H]1c2c(F)cccc2N(S(=O)(=O)c2ccc(C)cc2)[C@H](c2ccc(OC(C)=O)cc2)C1(C#N)C#N	-32	/	?	/	?	22µM*
O=[N+]([O-])c1c(Nc2ccc(O)cc2)cc(Cl)c2nonc12	-100*	/	?	/	?	7.1µM*
CC(=O)c1c(C)[nH]c(C(=O)Nc2cccc(S(=O)(=O)N3CCCCC3)c2)c1C	-1	/	/	/	/	13µM*
CC(C)(C)Cc1c(-c2ccc(C#N)cc2)nc2ccc(Cl)cn12	14	/	-7%	/	-1%	/
COc1ccc2c(C)c(CCC(=O)NCCc3ccc(Cl)cc3)c(=O)oc2c1	-26	-24%[46.1 µM]	-14%	-4%[46.1 µM]	-15%	/
Cn1cc([N+](=O)[O-])c(C(=O)Nc2cc(Oc3ccccc3)cc([N+](=O)[O-])c2)n1	-99*	?	14µM*	?	?	?
Cc1ccc2c(c1)C(C1(O)C(=O)N(Cc3ccccc3)c3ccccc31)C(=O)N2C (stereo unspecified)	3	/	/	/	/	/
Cc1cc(NCCCn2ccnc2)n2nc(C)c(-c3ccccc3)c2n1	87	3%	/	-4%	/	?
COc1ccc(CNCC(O)COc2cccc3c2OC(C)(C)C3)cc1 (stereo unspecified)	-64*	?	?	?	-22%	?
CCN(CC)C(=O)CSc1nnc2[nH]c(=O)cc(C)n12	-37	-6%[46.1 µM]	-3%	/	-19%	/

Source: PubChem
